Reference: PubChem BioAssay AID1053 (University of Pittsburgh Molecular Library Screening Center, 2008)

What follows are compounds tested against Serine/threonine-protein kinase PLK1 (Homo sapiens) (UniProt P53350) (assay: Plk1 polo box domain binding inhibitors, SAR follow-up, biochemical, fluorescence polarization, purchased analogs (AID 1053)). Details: Plk1 PBD fluorescence polarization peptide binding; at 20 µM; active compounds read high; call rule not given here.
Chain of Serine/threonine-protein kinase PLK1 (Homo sapiens) (P53350 whole entry, looked up, the tested form may be a part): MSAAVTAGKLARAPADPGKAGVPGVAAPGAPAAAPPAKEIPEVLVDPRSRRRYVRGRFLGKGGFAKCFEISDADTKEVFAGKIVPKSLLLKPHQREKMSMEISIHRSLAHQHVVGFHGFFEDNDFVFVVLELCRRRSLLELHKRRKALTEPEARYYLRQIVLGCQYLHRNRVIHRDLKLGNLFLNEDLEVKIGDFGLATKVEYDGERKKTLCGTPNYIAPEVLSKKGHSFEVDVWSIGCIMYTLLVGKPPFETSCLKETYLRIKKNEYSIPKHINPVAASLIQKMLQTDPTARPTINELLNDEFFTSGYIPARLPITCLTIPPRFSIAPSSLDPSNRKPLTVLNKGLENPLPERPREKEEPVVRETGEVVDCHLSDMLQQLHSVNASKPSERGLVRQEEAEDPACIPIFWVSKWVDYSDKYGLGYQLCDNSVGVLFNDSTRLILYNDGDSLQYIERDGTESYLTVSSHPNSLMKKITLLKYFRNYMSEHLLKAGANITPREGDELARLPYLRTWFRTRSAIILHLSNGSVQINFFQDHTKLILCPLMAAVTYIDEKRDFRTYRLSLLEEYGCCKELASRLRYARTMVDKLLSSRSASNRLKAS

inhibition, inactive:
Cn1c(=O)[nH]c2nnc(-c3ccc(Cl)cc3)nc2c1=O 28.8%
COc1ccccc1N(CN1C(=O)c2ccccc2C1=O)C(C)=O -46.9%
CC1CN(c2cc3nccnc3cc2F)CC(C)O1 (stereo not given) -46.8%
COc1ccc(N(/C=C2\Sc3ccccc3C2=O)C(C)=O)cc1 -312%
CC(=O)N(/C=C1\Sc2ccccc2C1=O)c1ccc(C)c(C)c1 -217%
CCOC(=O)c1ccc(NC(=O)c2cc(=O)[nH]c3ccccc23)cc1 -81.3%
Cc1ccc(N(CN2C(=O)c3ccc([N+](=O)[O-])cc3C2=O)C(=O)C(c2ccccc2)c2ccccc2)cc1 -39.6%
CC(=O)N(/N=C1\Sc2ccccc2C1=O)c1ccc(C)cc1C 29.2%
CC(=O)N(CN1C(=O)c2ccc(Br)cc2C1=O)c1ccc(Cl)cc1 -43%
CCOC(=O)c1ccc(N=Cc2c(O)n(Cc3cccs3)c(=O)[nH]c2=O)cc1 -25.6%
CCOC(=O)c1ccc(NC(=O)C2CC(=O)N=C(N)S2)cc1 (stereo not given) -67.2%
CC(=O)N(/N=C1\Sc2ccccc2C1=O)c1ccc(Br)cc1 34.2%
Cn1c(=O)c2nc(-c3ccccc3)c(-c3ccccc3)nc2n(C)c1=O -30.5%
CCn1nc(-c2ccc(C(=O)OC)cc2)nc2c(=O)n(C)c(=O)nc1-2 -9.29%
CCOC(=O)c1ccc(NC(=O)C2OCCc3ccccc32)cc1 (stereo not given) -101%
